Measured values taken from PubChem BioAssay (Tox21).
Records with an inconclusive call do not appear. Calls of active or inactive are those of the source. Unless noted, calls follow the shape of the dose curve; as a rule, active = well fitted curve in the direction sought with a large enough effect in the repeat runs; inconclusive = weak or mixed curves; inactive = no such curve, though single readings can be large; an effect the other way counts as inactive or inconclusive.

Columns and labels:
[1] = biological target: Acetylcholinesterase (Homo sapiens) (UniProt P22303); assay: Acetylcholinesterase (AChE) small molecule antagonists: enzyme-based qHTS assay with human liver microsomes (AID 1347399; calls by dose curve; also: nearly all actives have a fitted effect of over 60% in size); details: Potency: qHTS inhibition; outcome: qHTS inhibition
Acetylcholinesterase (Homo sapiens), sequence (P22303 whole entry, looked up): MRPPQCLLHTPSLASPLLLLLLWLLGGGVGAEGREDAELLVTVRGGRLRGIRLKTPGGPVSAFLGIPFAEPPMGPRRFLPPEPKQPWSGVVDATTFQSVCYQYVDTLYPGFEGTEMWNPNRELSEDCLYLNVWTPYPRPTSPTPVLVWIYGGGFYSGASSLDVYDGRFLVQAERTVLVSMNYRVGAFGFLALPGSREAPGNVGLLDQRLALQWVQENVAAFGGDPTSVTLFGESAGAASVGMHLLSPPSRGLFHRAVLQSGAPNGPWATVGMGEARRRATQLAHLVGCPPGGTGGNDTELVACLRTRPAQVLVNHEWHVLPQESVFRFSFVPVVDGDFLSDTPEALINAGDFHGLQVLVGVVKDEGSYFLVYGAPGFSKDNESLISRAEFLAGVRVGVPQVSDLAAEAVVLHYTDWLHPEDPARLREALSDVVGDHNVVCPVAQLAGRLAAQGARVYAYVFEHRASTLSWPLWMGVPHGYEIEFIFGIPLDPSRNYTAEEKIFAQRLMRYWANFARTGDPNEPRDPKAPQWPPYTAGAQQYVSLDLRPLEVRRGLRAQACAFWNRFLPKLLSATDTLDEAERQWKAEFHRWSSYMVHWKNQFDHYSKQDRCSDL
Method in brief: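 Recombinant human AChE (50 mU/mL in the enzyme mix) and human liver microsomes (0.25 mg/mL final) were preincubated with compound and NADPH (0.25 mg/mL final) for 30 min at 37 C. Acetylthiocholine/DTNB was then added; thiocholine was read colorimetrically after 10 min at room temperature.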

[2] = biological target: Acetylcholinesterase (Homo sapiens) (UniProt P22303); assay: Acetylcholinesterase (AChE) small molecule antagonists: fluorescence cell-based qHTS assay (AID 1347398; calls by dose curve; also: nearly all actives have a fitted effect of over 50% in size; also: potency is read from the fitted curve at half-maximal effect); details: Potency: AChE activity; outcome: AChE activity
Method in brief: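 Using neuroblastoma SH-SY5Y cells as the enzyme source, test chemicals are preincubated 30 min at 37 C; AChE-driven acetylthiocholine cleavage is then quantified by thiocholine-dependent Thiolite Green fluorescence after 40 min at room temperature.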

Aromatase (Homo sapiens) = Aromatase (Homo sapiens) (UniProt P11511); assay: qHTS assay to identify aromatase inhibitors (AID 743083); also: series mostly up to about 70 µM; nearly all actives have a fitted effect of over 55% in size
Aromatase (Homo sapiens), sequence (P11511 whole entry, looked up): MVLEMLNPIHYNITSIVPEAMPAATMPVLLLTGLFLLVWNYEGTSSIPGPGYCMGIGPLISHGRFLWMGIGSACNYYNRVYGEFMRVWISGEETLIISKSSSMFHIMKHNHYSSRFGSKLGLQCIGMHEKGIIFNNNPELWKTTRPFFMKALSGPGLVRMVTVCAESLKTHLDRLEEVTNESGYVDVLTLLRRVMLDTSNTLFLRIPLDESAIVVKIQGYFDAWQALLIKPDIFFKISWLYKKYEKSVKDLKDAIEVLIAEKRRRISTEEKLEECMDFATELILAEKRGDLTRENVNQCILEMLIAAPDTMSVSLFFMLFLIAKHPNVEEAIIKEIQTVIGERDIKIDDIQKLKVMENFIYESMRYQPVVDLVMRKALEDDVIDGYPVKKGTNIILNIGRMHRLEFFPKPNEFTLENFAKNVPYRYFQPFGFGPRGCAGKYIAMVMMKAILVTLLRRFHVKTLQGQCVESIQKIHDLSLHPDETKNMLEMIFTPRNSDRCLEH

[3] = biological target: Aryl hydrocarbon receptor (Homo sapiens) (UniProt P35869); assay: qHTS assay to identify small molecule that activate the aryl hydrocarbon receptor (AhR) signaling pathway (AID 743085);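 also: HG2L7.5c1 human HepG2 liver cells with stably integrated DRE-driven firefly reporter; series mostly up to about 70 µM; nearly all actives have a fitted effect of over 15% in size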
Aryl hydrocarbon receptor (Homo sapiens), sequence (P35869 whole entry, looked up): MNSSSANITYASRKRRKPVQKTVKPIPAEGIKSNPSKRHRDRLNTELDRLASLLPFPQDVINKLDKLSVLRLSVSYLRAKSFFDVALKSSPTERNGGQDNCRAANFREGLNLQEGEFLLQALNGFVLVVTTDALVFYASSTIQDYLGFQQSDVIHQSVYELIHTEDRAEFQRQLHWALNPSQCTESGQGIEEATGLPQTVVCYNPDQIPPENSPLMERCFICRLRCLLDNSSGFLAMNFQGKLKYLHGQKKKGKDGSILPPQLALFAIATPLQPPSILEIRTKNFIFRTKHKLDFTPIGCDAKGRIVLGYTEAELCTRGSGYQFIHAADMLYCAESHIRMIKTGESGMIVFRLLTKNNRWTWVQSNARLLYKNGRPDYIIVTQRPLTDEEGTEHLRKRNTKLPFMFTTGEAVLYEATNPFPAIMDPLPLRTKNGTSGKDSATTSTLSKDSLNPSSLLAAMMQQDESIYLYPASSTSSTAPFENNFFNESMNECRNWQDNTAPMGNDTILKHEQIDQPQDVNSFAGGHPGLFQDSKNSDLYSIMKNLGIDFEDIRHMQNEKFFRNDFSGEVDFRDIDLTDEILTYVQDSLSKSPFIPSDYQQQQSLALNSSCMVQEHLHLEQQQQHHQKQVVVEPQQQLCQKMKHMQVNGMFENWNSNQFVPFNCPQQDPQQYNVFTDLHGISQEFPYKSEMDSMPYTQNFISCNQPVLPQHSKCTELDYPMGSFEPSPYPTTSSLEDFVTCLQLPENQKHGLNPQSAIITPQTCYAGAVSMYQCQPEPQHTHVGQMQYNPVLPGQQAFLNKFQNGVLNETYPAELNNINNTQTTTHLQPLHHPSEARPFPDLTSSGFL
Method in brief: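 Steps: seed HepG2-AhR-luc cells; allow 5 h at 37C; pin-transfer test compound or vehicle; incubate 24 h at 37C; add viability dye (30 min, 37C) and read fluorescence; add luciferase substrate (30 min, RT) and read luminescence.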

[4] = qHTS assay for small molecules that induce genotoxicity in human embryonic kidney cells expressing luciferase-tagged ATAD5 (AID 651632); also: nearly all actives have a fitted effect of over 15% in size
Method in brief: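 A rise in luciferase signal from ATAD5-tagged HEK293T cells marks genetic stress. Cells were exposed to compounds for 16 hr at 37C, 5% CO2, then luciferase was quantified after a 30 min room-temperature incubation with Amplite.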

[5] = qHTS assay for small molecule agonists of the p53 signaling pathway - cell viability (AID 651633; calls by dose curve; also: nearly all actives have a fitted effect of over 30% in size; also: potency is read from the fitted curve at half-maximal effect)
Method in brief: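 p53RE-bla cells, seeded at 4,000 per well and rested 5 h at 37 C/5% CO2, received compounds in DMSO for 16 h at 37 C. CellTiter-Glo was then added, and luminescence was read after 30 min at room temperature to gauge cytotoxicity.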

[6] = qHTS assay for small molecules that induce genotoxicity in human embryonic kidney cells expressing luciferase-tagged ATAD5 - cell viability (AID 651634; calls by dose curve; also: potency is read from the fitted curve at half-maximal effect; nearly all actives have a fitted effect of over 25% in size)
Method in brief: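 Cytotoxicity counter-readout: after 15.5 hr compound treatment at 37C, live-cell protease activity in ATAD5-luciferase HEK293T cells measured by CellTiter-Fluor fluorescence, 30 min development at 37C.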

[7] = qHTS assay for small molecule disruptors of the mitochondrial membrane potential - cell viability (AID 720634; calls by dose curve;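 also: human HepG2 liver cancer cells; series mostly up to about 83 µM; nearly all actives have a fitted effect of over 20% in size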)
Method in brief: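 Cytotoxicity was quantified from ATP content by CellTiter-Glo luminescence in the same wells as the MMP dye read-out. HepG2 (2,000 cells/well) were plated overnight and exposed to compounds for 1 hr at 37 C.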

[8] = qHTS assay for small molecule disruptors of the mitochondrial membrane potential (AID 720635); also: potency is read from the fitted curve at half-maximal effect
Method in brief: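 HepG2 cells (2,000/well) attached overnight at 37C, then took compound for 1 hr at 37C, 5% CO2. Mito-MPS dye was added for 30 min; fluorescence was read at 490/535 nm (monomers) and 540/590 nm (aggregates).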

[9] = qHTS assay to test for compound auto fluorescence at 535 nm (green) in HepG2 cells (AID 720675)
[10] = qHTS assay to test for compound auto fluorescence at 460 nm (blue) in HEK293 cells (AID 720678)
Method in brief: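 Blue-channel (Ex/Em 405/460 nm) intensity measured in HEK293 cultures after overnight compound exposure at 37C; signal expressed relative to triamterene. Cells plated 2,000 per well in 10% dialyzed FBS medium and allowed 4-5 hr to attach.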

[11] = qHTS assay to test for compound auto fluorescence at 590 nm (red) in HEK293 cells (AID 720679)
Method in brief: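 Red-channel autofluorescence (Ex/Em 540/590 nm; Rose Bengal sodium reference) was measured after overnight 37C, 5% CO2 exposure of attached HEK293 cells, 2,000 per well in medium with 10% dialyzed FBS.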

[12] = qHTS assay to test for compound auto fluorescence at 535 nm (green) in HEK293 cells (AID 720680)
[13] = qHTS assay to test for compound auto fluorescence at 460 nm (blue) in HEK293 cell free culture (AID 720681)
Method in brief: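 Test compounds were pinned into cell-free culture medium (DMEM with 10% FBS) and fluorescence was read directly at Ex/Em 405/460 nm. Signals were expressed as fluorescence equivalents of triamterene, with DMSO vehicle as control.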

[14] = qHTS assay to test for compound auto fluorescence at 535 nm (green) in HEK293 cell free culture (AID 720682)
Method in brief: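 Steps: dispense DMEM/10% FBS into empty wells; pin in compound or DMSO; measure fluorescence at 485/535 nm. Values are fluorescein equivalents.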

[15] = qHTS assay to test for compound auto fluorescence at 590 nm (red) in HEK293 cell free culture (AID 720683)
Method in brief: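 Tox21 10K library compounds were pinned into cell-free DMEM with 10% FBS and fluorescence was read at excitation 540 nm. Activity is expressed as Rose Bengal sodium equivalency.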

[16] = qHTS assay to test for compound auto fluorescence at 590 nm (red) in HepG2 cell free culture (AID 720684)
Method in brief: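 Ex 540 / Em 590 nm read of compound in cell-free MEM (10% FBS). Rose Bengal sodium reference.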

[17] = qHTS assay to test for compound auto fluorescence at 460 nm (blue) in HepG2 cell free culture (AID 720685)
Method in brief: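 Cell-free plates of MEM plus 10% FBS received 23 nL compound or DMSO vehicle; blue-channel (405/460 nm) intensity scored against triamterene as reference fluorophore.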

[18] = qHTS assay to test for compound auto fluorescence at 535 nm (green) in HepG2 cell free culture (AID 720686)
[19] = qHTS assay to test for compound auto fluorescence at 460 nm (blue) in HepG2 cells (AID 720687)
Method in brief: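 Cells (2,000/well in MEM with 10% FBS) attached overnight at 37 C, then were exposed to compound or DMSO for 1 hr at 37 C, 5% CO2. Fluorescence read at Ex/Em 405/460 nm, expressed as triamterene-equivalent signal.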

[20] = qHTS assay to identify small molecule antagonists of the glucocorticoid receptor (GR) signaling pathway - cell viability counter screen (AID 720693); also: nearly all actives have a fitted effect of over 55% in size; also: potency is read from the fitted curve at half-maximal effect
[21] = qHTS assay for identifying genotoxic compounds that show differential cytotoxicity against isogenic chicken DT40 cell lines with known DNA damage response pathways - Rad54/Ku70 mutant cell line (AID 743015); also: potency is read from the fitted curve at half-maximal effect; nearly all actives have a fitted effect of over 60% in size
[22] = qHTS assay to identify small molecule antagonists of the androgen receptor (AR) signaling pathway - cell viability counter screen (AID 743033; also: nearly all actives have a fitted effect of over 45% in size; also: potency is read from the fitted curve at half-maximal effect)
[23] = biological target: Androgen receptor (Homo sapiens) (UniProt P10275); assay: qHTS assay to identify small molecule antagonists of the androgen receptor (AR) signaling pathway (AID 743035; active = well fitted inhibition curve with a large enough effect in the signal ratio in the repeat runs, not every such curve was filed as active; the % refers to the signal ratio; also: potency is read from the fitted curve at half-maximal effect)
Androgen receptor (Homo sapiens), sequence (P10275 whole entry, looked up): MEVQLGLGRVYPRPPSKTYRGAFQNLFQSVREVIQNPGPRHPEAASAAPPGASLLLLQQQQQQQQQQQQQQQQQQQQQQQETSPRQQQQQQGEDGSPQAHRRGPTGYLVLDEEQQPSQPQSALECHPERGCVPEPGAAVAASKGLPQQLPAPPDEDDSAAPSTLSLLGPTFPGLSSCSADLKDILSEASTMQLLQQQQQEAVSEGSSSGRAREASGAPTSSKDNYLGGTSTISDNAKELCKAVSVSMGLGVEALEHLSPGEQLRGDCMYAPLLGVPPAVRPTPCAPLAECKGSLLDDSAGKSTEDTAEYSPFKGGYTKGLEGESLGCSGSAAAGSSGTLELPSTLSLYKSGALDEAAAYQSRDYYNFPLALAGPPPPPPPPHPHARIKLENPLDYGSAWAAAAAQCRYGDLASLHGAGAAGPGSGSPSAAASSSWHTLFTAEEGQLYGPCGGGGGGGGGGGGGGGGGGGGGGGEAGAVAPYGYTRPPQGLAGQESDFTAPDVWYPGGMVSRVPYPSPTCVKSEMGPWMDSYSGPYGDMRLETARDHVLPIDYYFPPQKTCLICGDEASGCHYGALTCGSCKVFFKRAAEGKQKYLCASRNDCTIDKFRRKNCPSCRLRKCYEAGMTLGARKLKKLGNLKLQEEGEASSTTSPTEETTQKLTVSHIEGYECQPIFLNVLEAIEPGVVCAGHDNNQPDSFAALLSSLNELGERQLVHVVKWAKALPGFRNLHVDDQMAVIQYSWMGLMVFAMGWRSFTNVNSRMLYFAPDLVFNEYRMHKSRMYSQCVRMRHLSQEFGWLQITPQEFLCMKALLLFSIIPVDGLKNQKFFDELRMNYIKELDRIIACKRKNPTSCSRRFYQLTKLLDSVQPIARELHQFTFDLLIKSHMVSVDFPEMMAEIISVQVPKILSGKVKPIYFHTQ
Method in brief: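 Antagonist mode: AR-bla HEK293 cells co-treated with test compounds and agonist R1881 for 16 h at 37C, 5% CO2. Beta-lactamase activity read as FRET fluorescence after 2 h room-temperature substrate loading.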

[24] = qHTS assay to identify small molecule antagonists of the thyroid receptor (TR) signaling pathway - cell viability counter screen (AID 743064); also: nearly all actives have a fitted effect of over 50% in size
Method in brief: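 Plate GH3.TRE-Luc cells; incubate 4 h at 37 °C; add compound, then T3 to 1 nM final; incubate 23.5 h; add CellTiter-Fluor; incubate 30 min at 37 °C, 5% CO2; read fluorescence.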

[25] = qHTS assay to identify small molecule antagonists of the thyroid receptor (TR) signaling pathway (AID 743065); also: series mostly up to about 70 µM; nearly all actives have a fitted effect of over 55% in size
Method in brief: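 GH3.TRE-Luc rat pituitary cells carrying two TR response elements driving luciferase were plated for 4 h, given compound plus 1 nM T3 (final), and incubated 23.5 h at 37 C. ONE-Glo luminescence measured reporter inhibition; CellTiter-Fluor fluorescence tracked cytotoxicity.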

[26] = test system: thyroid hormone receptor (rat, GH3 cells); assay: qHTS assay to identify small molecule agonists of the thyroid receptor (TR) signaling pathway (AID 743066; calls by dose curve)
[27] = qHTS assay to identify small molecule antagonists of the estrogen receptor alpha (ER-alpha) signaling pathway - cell viability counter screen (AID 743074; calls by dose curve;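 also: HEK293 cells carrying ER-alpha-UAS-bla reporter stimulated with 17beta-estradiol; potency is read from the fitted curve at half-maximal effect; nearly all actives have a fitted effect of over 45% in size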)
[28] = biological target: Estrogen receptor (Homo sapiens) (UniProt P03372); assay: qHTS assay to identify small molecule agonists of the estrogen receptor alpha (ER-alpha) signaling pathway (AID 743075; calls by dose curve;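 also: HEK293 GripTite cells with ER-alpha and UAS-driven beta-lactamase reporter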)
Estrogen receptor (Homo sapiens), sequence (P03372 whole entry, looked up): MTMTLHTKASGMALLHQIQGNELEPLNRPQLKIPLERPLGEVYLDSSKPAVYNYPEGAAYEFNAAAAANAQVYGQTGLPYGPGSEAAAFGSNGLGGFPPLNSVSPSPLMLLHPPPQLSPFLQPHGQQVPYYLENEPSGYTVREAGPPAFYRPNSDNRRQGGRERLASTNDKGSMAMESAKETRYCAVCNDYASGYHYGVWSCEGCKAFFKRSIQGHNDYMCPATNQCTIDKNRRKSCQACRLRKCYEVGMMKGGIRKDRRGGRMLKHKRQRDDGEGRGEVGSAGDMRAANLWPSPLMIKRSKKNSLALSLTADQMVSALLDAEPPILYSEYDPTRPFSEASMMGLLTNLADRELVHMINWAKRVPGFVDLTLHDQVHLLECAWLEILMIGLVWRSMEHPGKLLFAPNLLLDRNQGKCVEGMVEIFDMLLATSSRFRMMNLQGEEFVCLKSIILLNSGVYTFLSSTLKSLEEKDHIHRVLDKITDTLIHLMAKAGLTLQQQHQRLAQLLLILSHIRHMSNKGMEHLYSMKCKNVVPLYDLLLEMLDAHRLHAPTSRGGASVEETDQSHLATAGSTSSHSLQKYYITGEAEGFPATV

[29] = qHTS assay to identify small molecule antagonists of the estrogen receptor alpha (ER-alpha) signaling pathway using the BG1 cell line - cell viability counter screen (AID 743081);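 also: compound given together with 17beta-estradiol as the ER stimulus; series mostly up to about 70 µM; nearly all actives have a fitted effect of over 45% in size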
[30] = qHTS assay to identify aromatase inhibitors - cell viability counter screen (AID 743084);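 also: cells stimulated with testosterone during compound exposure; nearly all actives have a fitted effect of over 55% in size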
[31] = qHTS assay to identify small molecule that activate the aryl hydrocarbon receptor (AhR) signaling pathway - cell viability counter screen (AID 743086);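 also: HepG2 liver cells carrying the AhR DRE luciferase reporter; series mostly up to about 70 µM; nearly all actives have a fitted effect of over 45% in size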
Method in brief: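 HepG2-AhR-luc (HG2L7.5c1) cells, 4000/well, were preincubated 5 h at 37C, exposed to compound in qHTS format for 24 hr at 37C, then given CellTiter-Fluor for 30 min; viability was read as fluorescence in the reporter wells.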

[32] = biological target: Glucocorticoid receptor (Homo sapiens) (UniProt P04150); assay: qHTS assay to identify small molecule agonists of the glucocorticoid receptor (GR) signaling pathway (AID 720691; active = well fitted activation curve with a large enough effect in the signal ratio in the repeat runs, not every such curve was filed as active; the % refers to the signal ratio)
Glucocorticoid receptor (Homo sapiens), sequence (P04150 whole entry, looked up): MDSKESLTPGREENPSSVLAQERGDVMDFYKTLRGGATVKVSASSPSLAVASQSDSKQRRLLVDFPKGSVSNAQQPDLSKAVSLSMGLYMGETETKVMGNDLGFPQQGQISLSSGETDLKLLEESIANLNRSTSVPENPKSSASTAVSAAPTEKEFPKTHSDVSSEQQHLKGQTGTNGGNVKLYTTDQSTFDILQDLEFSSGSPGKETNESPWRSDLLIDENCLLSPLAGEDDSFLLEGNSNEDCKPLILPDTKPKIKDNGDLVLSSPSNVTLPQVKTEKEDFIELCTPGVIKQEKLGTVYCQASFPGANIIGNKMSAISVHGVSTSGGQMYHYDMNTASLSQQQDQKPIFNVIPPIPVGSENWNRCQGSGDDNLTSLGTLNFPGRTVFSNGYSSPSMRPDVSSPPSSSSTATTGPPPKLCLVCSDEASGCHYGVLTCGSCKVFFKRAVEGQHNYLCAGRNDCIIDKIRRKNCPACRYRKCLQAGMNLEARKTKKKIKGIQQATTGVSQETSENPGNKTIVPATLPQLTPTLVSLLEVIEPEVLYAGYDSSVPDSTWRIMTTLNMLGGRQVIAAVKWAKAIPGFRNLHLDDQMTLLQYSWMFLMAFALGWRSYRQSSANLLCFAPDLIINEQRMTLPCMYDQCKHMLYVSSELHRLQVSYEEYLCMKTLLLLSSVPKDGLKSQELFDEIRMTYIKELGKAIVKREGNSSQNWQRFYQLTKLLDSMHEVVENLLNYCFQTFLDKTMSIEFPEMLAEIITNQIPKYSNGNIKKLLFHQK
Method in brief: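 Agonist-mode qHTS in HeLa cells stably expressing a glucocorticoid-response-element beta-lactamase reporter. Fluorescence intensity read with FRET substrate (2 h, room temperature) after 18 h compound treatment at 37 C.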

[33] = biological target: Glucocorticoid receptor (Homo sapiens) (UniProt P04150); assay: qHTS assay to identify small molecule antagonists of the glucocorticoid receptor (GR) signaling pathway (AID 720692; active = well fitted inhibition curve with a large enough effect in the signal ratio in the repeat runs, not every such curve was filed as active; the % refers to the signal ratio)
Method in brief: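 Inhibition of dexamethasone-driven (5 nM final) beta-lactamase expression was measured in GRE-reporter HeLa cells over 18 h at 37C. Fluorescence was read after 2 h with the B/G FRET substrate at room temperature.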

[34] = qHTS assay to identify small molecule antagonists of the androgen receptor (AR) signaling pathway using the MDA cell line - cell viability counter screen (AID 743041; also: nearly all actives have a fitted effect of over 45% in size)
Method in brief: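 In this qHTS counter assay, fluorescence intensity after CellTiter-Fluor addition indicated viability of MDA-kb2 AR-luc cells given compounds and R1881 for 16 h at 37C.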

[35] = biological target: Estrogen receptor (Homo sapiens) (UniProt P03372); assay: qHTS assay to identify small molecule antagonists of the estrogen receptor alpha (ER-alpha) signaling pathway (AID 743069; active = well fitted curve in the direction sought with a large enough effect in the signal ratio in the repeat runs, not every such curve was filed as active; the % refers to the signal ratio)
Method in brief: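 A 17beta-estradiol challenge was applied right after compound transfer to ER-alpha-UAS-bla HEK293 cells previously kept in charcoal-stripped serum. Plates stood 18 hr at 37C and 5% CO2; fluorescence was read following 2 hr FRET substrate loading at room temperature.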

[36] = qHTS assay to identify small molecule antagonists of the estrogen receptor alpha (ER-alpha) signaling pathway using the BG1 cell line (AID 743080; calls by dose curve;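 also: BG1 cells stimulated with 17beta-estradiol alongside compound; series mostly up to about 70 µM; nearly all actives have a fitted effect of over 25% in size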)
Method in brief: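 Luciferase inhibition measured with ONE-Glo after 30 min at RT in BG1Luc4E2 cells given test compounds and 17beta-estradiol for 21.5 h at 37 C; CellTiter-Fluor viability read in the same wells beforehand.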

Measured: Potency

COc1ccc2cc(S(=O)(=O)N[C@H](CC(=O)N[C@H](Cc3ccc(CN4[C@H](C)CCC[C@@H]4C)cc3)C(=O)N(C)C(C)C)c3ccc4c(c3)OCO4)ccc2c1
inactive: [1]

CCN(CC)CCNC(=O)c1cc(Br)c(N)cc1OC
inactive: [1]

COc1cc2c(N3CCN(C(=O)Nc4ccc(OC(C)C)cc4)CC3)ncnc2cc1OCCCN1CCCCC1
inactive: [1]

Cc1nc2n(c(=O)c1CCN1CCC(C(=O)c3ccc(F)cc3)CC1)CCS2
active: [2] 9770 nM
inactive: [1]

CC[C@@]1([C@@H]2O[C@@H]([C@H]3O[C@@](O)(CO)[C@H](C)C[C@@H]3C)C[C@@H]2C)CC[C@H]([C@]2(C)CC[C@]3(C[C@H](O)[C@@H](C)[C@@H]([C@@H](C)[C@@H](OC)[C@H](C)C(=O)O)O3)O2)O1 (stereo in doubt)
inactive: Aromatase (Homo sapiens) | [3]

CC(=O)O[C@H]1C[C@H](O[C@H]2[C@@H](O)C[C@H](O[C@H]3[C@@H](O)C[C@H](OC4CC[C@@]5(C)C(CC[C@@H]6[C@@H]5CC[C@]5(C)[C@@H](C7=CC(=O)OC7)[C@@H](O)C[C@]65O)C4)O[C@@H]3C)O[C@@H]2C)O[C@H](C)[C@H]1O[C@@H]1O[C@H](CO)[C@@H](O)[C@H](O)[C@H]1O (some centres undefined)
active: [5] 376 nM | [6] 750 nM | [8] 944 nM | [20] 2390 nM | [21] 2660 nM | [22] 601 nM | [23] 4250 nM | [27] 379 nM
not listed: [1] | [2] | [3] | [32] | [33] | [34] | [35] | [36]
inactive: all other assays above

CSc1nc(NC2CC2)nc(NC(C)(C)C)n1
inactive: [2] | [1]

CC1CCN(CCCC(=O)c2ccc(F)cc2)CC1
inactive: [2] | [1]

O=c1[nH]cnc2ccccc12
inactive: [2] | [1]

CC[C@@H](O)C(C[C@@H](C)N(C)C)(c1ccccc1)c1ccccc1
not listed: [1] | [2] | [6] | [8] | [21] | [23] | [24] | [25] | [26] | [27]
inactive: all other assays above
